As a reminder, the AC50 is the midpoint of the concentration-response curve, whichever way the signal moves.

Activity calls are given as the source filed them. How the source made its calls: active means hit-call score of the fitted dose curve at least 0.9, where 1 is the maximum; inactive means score below 0.9.

The record followed here is PubChem BioAssay (EPA / NIEHS).

Common to all, as to details: mRNA level, 48 h; actives raise or lower the signal
Read-out in assay [1]: DNA damage-inducible transcript 3 (DDIT3), DDIT3 (gene 1649)
In words: LTEA_HepaRG_DDIT3: Life Technologies and Expression Analysis (LTEA) Assay for DNA damage-inducible transcript 3 (DDIT3) using HepaRG (AID 2283488). In a few lines:
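Cells are human HepaRG liver cells treated for 48 h with eight half-log concentrations up to 100 uM in 0.5% DMSO. Transcript levels come from qRT-PCR normalized to three housekeeping genes, with activity fitted in both directions relative to vehicle.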

Read-out in assay [2]: Pro-epidermal growth factor (Homo sapiens) (UniProt P01133)
In words: LTEA_HepaRG_EGF: Life Technologies and Expression Analysis (LTEA) Assay for Epidermal growth factor (EGF) using HepaRG (AID 2283489). In a few lines: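 Concentration-response mRNA assay: HepaRG cells dosed 48 h (max 100 uM, 0.5% DMSO), EGF measured by qRT-PCR and normalized to ACTB/GAPDH/POLR2A.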

Read-out in assay [3]: Early growth response protein 1 (EGR1) transcription factor, EGR1 (gene 1958)
In words: LTEA_HepaRG_EGR1: Life Technologies and Expression Analysis (LTEA) Assay for Early growth response protein 1 (EGR1) transcription factor using HepaRG (AID 2283490). The gist of the method: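 EGR1 transcript levels quantified by qRT-PCR (Fluidigm arrays) against three housekeeping genes after 48 h chemical exposure of HepaRG cells. Eight-point half-log series topping at 100 uM, 0.5% DMSO vehicle, analyzed for gain or loss.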

Read-out in assay [4]: Ezrin (EZR), EZR (gene 7430)
In words: LTEA_HepaRG_EZR: Life Technologies and Expression Analysis (LTEA) Assay for Ezrin (EZR) using HepaRG (AID 2283491). In a few lines: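 Differentiated human HepaRG cells, 48 h after plating, were exposed in serum-free induction medium for 48 hours to eight half-log concentrations up to 100 uM in 0.5% DMSO. EZR mRNA was measured by TaqMan qRT-PCR, normalized to ACTB, GAPDH and POLR2A, and fitted bidirectionally against DMSO.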

Read-out in assay [5]: Cytochrome P450 3A7 (Homo sapiens) (UniProt P24462)
In words: LTEA_HepaRG_CYP3A7: Life Technologies and Expression Analysis (LTEA) Assay for CYP3A7 using HepaRG (AID 2283492). The gist of the method:
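qRT-PCR of CYP3A7 in HepaRG lysates after 48 h treatment; concentration-response (8 points, max 100 uM) analysed bidirectionally relative to 0.5% DMSO controls.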

Read-out in another assay: CYP3A5 (gene 1577)
In words: LTEA_HepaRG_CYP3A5: Life Technologies and Expression Analysis (LTEA) Assay for CYP3A5 using HepaRG (AID 2283493). The gist of the method:
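Human HepaRG hepatic cells receive 48 h chemical treatment at eight concentrations (half-log steps from 100 uM) in 0.5% DMSO. Expression of CYP3A5 is quantified by Fluidigm qRT-PCR and normalized to three reference genes.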

Read-out in assay [6]: Fatty Acid-Binding Protein 1 (FABP1), FABP1 (gene 2168)
In words: LTEA_HepaRG_FABP1: Life Technologies and Expression Analysis (LTEA) Assay for Fatty Acid-Binding Protein 1 (FABP1) using HepaRG (AID 2283494). The gist of the method: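 FABP1 expression by TaqMan qRT-PCR, normalised to three housekeeping genes, in HepaRG cells after 48 h chemical treatment. Eight-point half-log series topping at 100 uM in 0.5% DMSO, duplicates; gain or loss fitted relative to vehicle.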

Read-out in assay [7]: Cytochrome P450 4A22 (Homo sapiens) (UniProt Q5TCH4)
In words: LTEA_HepaRG_CYP4A22: Life Technologies and Expression Analysis (LTEA) Assay for Cytochrome P450 4A22 (CYP4A22) using HepaRG (AID 2283495). The gist of the method:
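Concentration-response (8 points, max 100 uM, 0.5% DMSO) in human HepaRG liver cells after 48 h exposure. CYP4A22 mRNA by TaqMan qRT-PCR with housekeeping-gene normalization.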

Read-out in assay [8]: Cytochrome P450 7A1 (Homo sapiens) (UniProt P22680)
In words: LTEA_HepaRG_CYP7A1: Life Technologies and Expression Analysis (LTEA) Assay for Cytochrome P450 7A1 (CYP7A1) using HepaRG (AID 2283496). The gist of the method:
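HepaRG, 48 h exposure, 8-pt half-log series from 100 uM, 0.5% DMSO vehicle, duplicates. Readout: TaqMan qRT-PCR mRNA vs three housekeeping genes; bidirectional curve fit against DMSO baseline.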

Read-out in assay [9]: Glutathione S-Transferase (GSTA2), GSTA2 (gene 2939)
In words: LTEA_HepaRG_GSTA2: Life Technologies and Expression Analysis (LTEA) Assay for Glutathione S-Transferase (GSTA2) using HepaRG (AID 2283497). The gist of the method: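 GSTA2 transcript levels came from Fluidigm TaqMan qRT-PCR normalized to three housekeeping genes, fitted in both directions against DMSO. HepaRG cultures received chemicals for 48 h in serum-free induction medium (0.5% DMSO), 8 half-log concentrations up to 100 uM, duplicate.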

Read-out in assay [10]: Glutamate-cysteine ligase catalytic (GCLC), GCLC (gene 2729)
In words: LTEA_HepaRG_GCLC: Life Technologies and Expression Analysis (LTEA) Assay for Glutamate-cysteine ligase catalytic (GCLC) using HepaRG (AID 2283498). In a few lines: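 Expression by TaqMan qRT-PCR, normalized to three housekeeping genes (ACTB, GAPDH, POLR2A), with up- or down-regulation fitted against DMSO. HepaRG cells dosed in duplicate for 48 h with 8 half-log concentrations up to 100 uM, vehicle 0.5% DMSO.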

Read-out in assay [11]: growth arrest and DNA damage 45 (GADD45G), GADD45G (gene 10912)
In words: LTEA_HepaRG_GADD45G: Life Technologies and Expression Analysis (LTEA) Assay for growth arrest and DNA damage 45 (GADD45G) using HepaRG (AID 2283499). The gist of the method:
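Concentration-response in HepaRG: 48 h dosing, 0.5% DMSO, highest level 100 uM. GADD45G expression by qRT-PCR, normalised to endogenous controls; bidirectional fit to DMSO.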

Read-out in assay [12]: Glutamate-cysteine ligase regulatory (GCLM), GCLM (gene 2730)
In words: LTEA_HepaRG_GCLM: Life Technologies and Expression Analysis (LTEA) Assay for Glutamate-cysteine ligase regulatory (GCLM) using HepaRG (AID 2283500). In a few lines: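 Endpoint is GCLM transcript level by qRT-PCR, normalized to three housekeeping genes, after 48 h chemical exposure of human HepaRG cells (0.5% DMSO vehicle, top 100 uM, half-log dilutions). Fitting was bidirectional relative to DMSO.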

Read-out in assay [13]: Glutathione S-transferase M3 (GSTM3), GSTM3 (gene 2947)
In words: LTEA_HepaRG_GSTM3: Life Technologies and Expression Analysis (LTEA) Assay for Glutathione S-transferase M3 (GSTM3) using HepaRG (AID 2283501). The gist of the method: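 Expression of GSTM3 is determined by qRT-PCR in human liver HepaRG cells treated 48 h with an 8-point half-log range from 100 uM in 0.5% DMSO.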

Read-out in assay [14]: Heat shock 70 kDa protein 1 (HSPA1A), gene 3303
In words: LTEA_HepaRG_HSPA1A: Life Technologies and Expression Analysis (LTEA) Assay for Heat shock 70 kDa protein 1 (HSPA1A) using HepaRG (AID 2283502). In a few lines: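 Cells were plated and cultured for 48 h, then switched to serum-free induction medium. Chemicals were added at eight half-log concentrations up to 100 uM for 48 h. RNA was then isolated and HSPA1A measured by qRT-PCR with bidirectional curve fitting against DMSO.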

Read-out in assay [15]: Hypoxia-inducible factor 1-alpha (Homo sapiens) (UniProt Q16665)
In words: LTEA_HepaRG_HIF1A: Life Technologies and Expression Analysis (LTEA) Assay for Hypoxia-inducible factor 1 (HIF1A) Trancription factor using HepaRG (AID 2283503). The gist of the method: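 HIF1A transcript level read by qRT-PCR (ACTB, GAPDH, POLR2A normalization) after 48 h chemical exposure of HepaRG cultures. Eight half-log concentrations, top 100 uM, 0.5% DMSO vehicle, duplicates; bidirectional curve fit against DMSO baseline.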

Read-out in assay [16]: 3-Hydroxy-3-Methylglutaryl-CoA Synthase 2 (HMGCS2), HMGCS2 (gene 3158)
In words: LTEA_HepaRG_HMGCS2: Life Technologies and Expression Analysis (LTEA) Assay for 3-Hydroxy-3-Methylglutaryl-CoA Synthase 2 (HMGCS2) using HepaRG (AID 2283504). The gist of the method:
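This steatosis marker was read as HMGCS2 mRNA change in HepaRG cells treated 48 h with up to 100 uM chemical. Normalisation used housekeeping genes; activity in either direction was fitted relative to 0.5% DMSO vehicle.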

Read-out in assay [17]: Insulin Like Growth Factor 1 (IGF1), IGF1 (gene 3479)
In words: LTEA_HepaRG_IGF1: Life Technologies and Expression Analysis (LTEA) Assay for Insulin Like Growth Factor 1 (IGF1) using HepaRG (AID 2283506). The gist of the method: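 Cells are thawed, plated and cultured 48 h, then exposed in duplicate to chemical (highest 100 uM, half-log steps, 0.5% DMSO) for another 48 h. Total RNA is analysed by Fluidigm qRT-PCR for IGF1 expression relative to vehicle.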

Read-out in assay [18]: Intercellular Adhesion Molecule 1 (ICAM1), ICAM1 (gene 3383)
In words: LTEA_HepaRG_ICAM1: Life Technologies and Expression Analysis (LTEA) Assay for Intercellular Adhesion Molecule 1 (ICAM1) using HepaRG (AID 2283507). In a few lines:
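Using the human liver line HepaRG, compounds are tested in duplicate over 48 h at concentrations up to 100 uM. Expression is determined by TaqMan qRT-PCR, normalized to endogenous controls, and analysed relative to 0.5% DMSO vehicle.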

Read-out in another assay: HGF (gene 3082)
In words: LTEA_HepaRG_HGF: Life Technologies and Expression Analysis (LTEA) Assay for Hepatocyte Growth Facto (HGF) using HepaRG (AID 2283505). The gist of the method:
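Using HepaRG monolayers kept in 0.5% DMSO, chemicals were tested in duplicate over eight half-log concentrations from 100 uM for 48 h. Endpoint: HGF mRNA change relative to DMSO, normalized to ACTB/GAPDH/POLR2A.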

Hypoxia-inducible factor 1-alpha (Homo sapiens), sequence (Q16665 whole entry, looked up): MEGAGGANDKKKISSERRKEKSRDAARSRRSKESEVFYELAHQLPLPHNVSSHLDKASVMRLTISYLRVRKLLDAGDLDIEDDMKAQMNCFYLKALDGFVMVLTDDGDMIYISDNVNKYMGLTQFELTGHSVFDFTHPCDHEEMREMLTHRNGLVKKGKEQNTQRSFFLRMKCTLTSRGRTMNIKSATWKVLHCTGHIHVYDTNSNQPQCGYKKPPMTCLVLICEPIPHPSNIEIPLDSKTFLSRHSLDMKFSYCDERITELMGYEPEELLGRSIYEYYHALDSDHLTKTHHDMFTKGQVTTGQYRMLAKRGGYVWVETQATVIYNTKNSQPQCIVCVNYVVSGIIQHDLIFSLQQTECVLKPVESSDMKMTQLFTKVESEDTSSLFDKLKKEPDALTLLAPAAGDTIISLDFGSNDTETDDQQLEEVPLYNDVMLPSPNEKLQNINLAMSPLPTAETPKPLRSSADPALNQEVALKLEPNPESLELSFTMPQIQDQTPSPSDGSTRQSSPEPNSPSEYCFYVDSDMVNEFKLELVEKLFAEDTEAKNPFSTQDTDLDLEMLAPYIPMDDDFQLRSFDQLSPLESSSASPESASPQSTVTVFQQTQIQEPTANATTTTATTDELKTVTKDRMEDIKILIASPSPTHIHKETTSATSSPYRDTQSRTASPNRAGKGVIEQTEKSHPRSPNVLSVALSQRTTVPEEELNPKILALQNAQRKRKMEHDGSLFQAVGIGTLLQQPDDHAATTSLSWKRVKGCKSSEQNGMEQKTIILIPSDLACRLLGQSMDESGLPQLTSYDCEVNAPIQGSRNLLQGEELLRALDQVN
Cytochrome P450 3A7 (Homo sapiens), sequence (P24462 whole entry, looked up): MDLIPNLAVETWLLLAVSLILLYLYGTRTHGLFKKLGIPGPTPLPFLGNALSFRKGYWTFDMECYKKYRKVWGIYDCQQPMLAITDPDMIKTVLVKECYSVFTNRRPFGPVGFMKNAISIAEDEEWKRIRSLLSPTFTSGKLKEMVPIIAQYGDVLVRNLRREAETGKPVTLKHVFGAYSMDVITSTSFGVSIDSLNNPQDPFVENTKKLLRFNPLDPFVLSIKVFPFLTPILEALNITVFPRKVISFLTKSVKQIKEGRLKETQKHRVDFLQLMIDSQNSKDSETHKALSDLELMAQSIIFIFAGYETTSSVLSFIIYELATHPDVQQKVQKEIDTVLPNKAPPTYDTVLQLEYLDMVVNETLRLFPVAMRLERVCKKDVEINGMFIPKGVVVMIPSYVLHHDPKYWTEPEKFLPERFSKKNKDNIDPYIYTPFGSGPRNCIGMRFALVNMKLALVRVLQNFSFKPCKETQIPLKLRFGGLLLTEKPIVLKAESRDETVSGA

Turning to `O=NN(c1ccccc1)c1ccccc1`, the molecule was classed as inactive (in [1]; in assay [2]; in assay [3]; in assay [4]; in [5]; with CYP3A5 (gene 1577)). Further, the call in assay [6], in assay [8], in assay [9], in assay [10], in assay [11] and in assay [12] was inactive. Also, the outcome in assay [13], in assay [14], in [15], in assay [16], in assay [17] and in assay [18] was inactive. In assay [7], the AC50 is 50 µM (active).
For `C[C@]12CCC(=O)C=C1CC[C@@H]1[C@@H]2CC[C@@]2(C)[C@H]1CC[C@]2(C)O`, the AC50 was 80 µM (active) in assay [1]; 69.8 µM (active) in assay [7]; 1.9 µM (active) in assay [8]; 69 µM (active) in assay [16]; 11.3 µM (active) in assay [17]. Also, the outcome (in [2]; in assay [3]; in [4]; in assay [5]; with CYP3A5 (gene 1577); in assay [6]) was inactive. For the same molecule, the result in assay [9], in [10], in assay [11], in assay [12], in [13] and in [14] was inactive. Moreover, the molecule was classed as inactive (in assay [15]; in the assay with HGF (gene 3082); in assay [18]).
In the case of `Oc1ccc(Cl)cc1Cl`, the result (in [1]; in assay [2]; in [3]; in assay [4]; in assay [5]; with CYP3A5 (gene 1577)) was inactive. In addition, the outcome in assay [6], in assay [7], in assay [8], in [9], in assay [10] and in assay [11] was inactive. The result in assay [12], in assay [13], in [14], in [15], in [16] and in [17] was inactive. In addition, the call in assay [18] was inactive.
Take `O=S(=O)(O)C(F)(F)C(F)(F)C(F)(F)C(F)(F)C(F)(F)C(F)(F)F`: the molecule was classed as inactive (in assay [1]; in [2]; in [3]; in [4]; with CYP3A5 (gene 1577); in assay [8]). The outcome in [9], in assay [10], in [12], in [13], in [14] and in assay [17] was inactive. Further, the molecule was called inactive in [18]. Further, the half-maximal activity concentration (AC50) in assay [5] was 20.9 µM (active); in [6], 9.02 µM (active); in [7], 25.1 µM (active); in assay [11] it was 3.41 µM (active); in assay [15], 4.59 µM (active); in [16] it was 30.1 µM (active).
As for `CC1=C2C[C@H]3[C@@H](CC=C4C[C@@H](O)CC[C@@]43C)[C@@H]2CC[C@]12O[C@@H]1C[C@H](C)CN[C@H]1[C@H]2C`, the result (in assay [1]; in assay [2]; in [3]; in [4]; in assay [5]; with CYP3A5 (gene 1577)) was inactive. For the same molecule, the outcome in assay [6], in [7], in assay [8], in assay [9], in [10] and in assay [11] was inactive. For the same molecule, the call (in assay [12]; in assay [14]; in assay [15]; in assay [16]; with HGF (gene 3082); in [17]) was inactive. The outcome in assay [18] was inactive.
`Clc1ccc(C(Cl)(Cl)Cl)cc1`: the molecule was classed as inactive (in assay [1]; in assay [2]; in [3]; in assay [4]; in assay [5]; with CYP3A5 (gene 1577)). For the same molecule, the outcome in assay [6], in assay [7], in [8], in assay [9], in assay [10] and in assay [11] was inactive. Also, the call in assay [12], in assay [13], in [14], in [15], in assay [16] and in [17] was inactive. The call in assay [18] was inactive.
